Results on 16 compounds are retold here after PubChem BioAssay (NCATS).

A short description of experiment [1]: Viability qHTS for spleen associated tyrosine kinase inhibitor (SYKi) naive MV4-11 cells (AID 1963823). Note: nearly all actives have a fitted effect of over 40% in size. The settings on record: MV4-11 AML viability, CellTiter-Glo luminescence, 72 h; series mostly up to 45 µM. The method in brief:
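Read-out: CellTiter-Glo luminescence. Exposure: 72 hr, 37 C, 5% CO2, 95% humidity. Cells: MV4-11 without SYK inhibitor history, 500/well, qHTS format.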

Experiment [2] is described as follows: Viability qHTS for spleen associated tyrosine kinase inhibitor (SYKi) drug resistant MV4-11 cells (AID 1963824). Note: nearly all actives have a fitted effect of over 35% in size. The following applies: SYKi-resistant MV4-11 viability, CellTiter-Glo, 72 h; series mostly up to 45 µM. The method in brief: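 SYK inhibitor-resistant MV4-11 AML cells, 500 per well, added to predispensed compounds and incubated 72 hr at 37 C, 5% CO2. Viability measured by CellTiter-Glo luminescence after 10 min at room temperature.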
A general note: Quantitative high-throughput screening tests each substance at several concentrations.

Experiment [3] can be described thus: Quantitative highthroughput screen to assess conditional lethalithy of NOMO1 cells grown in Human Plasma-Like Medium with dialyzed fetal bovine serum (HPLM+ds) (AID 1963878).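 For Viability: 100% = DMSO wells and 0% = empty wells on each plate.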 Note: nearly all actives have a fitted effect of over 35% in size. The following applies: NOMO1 AML cells in HPLM+ds, CellTiter-Glo viability, 48 h; series mostly up to 45.8 µM. In a few lines:
(§1)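 Each medium arm—HPLM with 10% dialyzed FBS, or RPMI1640 with 5 mM glucose and 10% untreated or dialyzed FBS—was screened against an 11-point, 3-fold compound titration for 48 h at 37 °C, with CellTiter-Glo luminescence as endpoint.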

Experiment [4] is described as follows: Quantitative highthroughput screen to assess conditional lethalithy of P12 Ichikawa cells grown in Human Plasma-Like Medium with dialyzed fetal bovine serum (HPLM+ds) (AID 1963879). Note: nearly all actives have a fitted effect of over 35% in size. The following applies: ATP luminescence, 48 h; Potency: viability; series mostly up to 45.8 µM. The method in brief: as §1
Experiment [5] in a line: Quantitative highthroughput screen to assess conditional lethalithy of SEM cells grown in Human Plasma-Like Medium with dialyzed fetal bovine serum (HPLM+ds) (AID 1963882). Note: nearly all actives have a fitted effect of over 35% in size. The settings on record: SEM B-ALL cells in HPLM+ds, CellTiter-Glo viability, 48 h; series mostly up to 45.8 µM. The method in brief: as §1
Experiment [6] in a line: Quantitative highthroughput screen to assess conditional lethalithy of SEM cells grown in RPMI1640 with dialyzed fetal bovine serum (RPMI+ds) (AID 1963884).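 For Viability: 100% = DMSO control wells and 0% = empty wells without cells.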 Note: nearly all actives have a fitted effect of over 35% in size. The following applies: SEM B-ALL cells, RPMI+dialyzed FBS, CellTiter-Glo viability, 48 h; series mostly up to 45.8 µM. In a few lines:
as §1
In general terms: In ATP-based viability assays light output follows the ATP content of the culture.

The nature of experiment [7]: Cellular viability qHTS for adrenocortical cancer (ACC) cell line SW-13 (AID 1963989).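 For activity (max response): cells grown in serum-free medium with ITS supplement; % is set by controls: 0 for no effect and ±100 for the full control effect.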 Note: nearly all actives have a fitted effect of over 65% in size. The following applies: SW-13 ACC cells viability, CellTiter-Glo, 48 h; activity (max response): stronger effect = lower value. The method in brief:
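48 h treatment, SW-13 in ITS/DMEM serum-free; doses up to 46 uM; readout CellTiter-Glo luminescence; curve fit four-parameter logistic.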

A short description of experiment [8]: Quantitative highthroughput screen to assess conditional lethalithy of P12 Ichikawa cells grown in RPMI1640 with dialyzed fetal bovine serum (RPMI+ds) (AID 1963880).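 For Viability: 100% = DMSO wells and 0% = empty wells on each plate.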 Note: nearly all actives have a fitted effect of over 35% in size. The settings on record: ATP luminescence, 48 h; Potency: P12-Ichikawa viability; series mostly up to 45.8 µM. In a few lines: as §1
The nature of experiment [9]: Quantitative highthroughput screen to assess conditional lethalithy of P12 Ichikawa cells grown in RPMI1640 with untreated serum (RPMI+s) (AID 1963881).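 For Viability: 100% = DMSO wells and 0% = empty wells without cells.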 Note: nearly all actives have a fitted effect of over 35% in size. The settings on record: ATP luminescence, 48 h; Potency: viability; series mostly up to 45.8 µM. In a few lines: as §1
The nature of experiment [10]: Quantitative highthroughput screen to assess conditional lethalithy of SEM cells grown in RPMI1640 with unreated serum (RPMI+s) (AID 1963883).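 For Viability: 100% = DMSO wells and 0% = empty wells without cells.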 Note: nearly all actives have a fitted effect of over 35% in size. The following applies: SEM B-ALL cells, CellTiter-Glo viability, 48 h; series mostly up to 45.8 µM. The method in brief:
as §1

Experiment [11] can be described thus: Cellular viability qHTS for adrenocortical cancer (ACC) cell line NCI-H295R (AID 1963990). Note: nearly all actives have a fitted effect of over 60% in size. The following applies: CellTiter-Glo ATP luminescence, 48 h; series mostly up to 46.1 µM. In a few lines:
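Compound titrations (up to 46 uM final) are applied to NCI-H295R cultures for 48 h at 37C. Viable cell number is estimated by CellTiter-Glo signal, normalised to DMSO and doxorubicin controls.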

Where “and” joins values, the source holds several entries; their conditions need not be identical. Equal values may be shown once. Results filed as inconclusive are left out. More than one record can exist for a structure, and the calls need not agree. Calls of active or inactive are those of the source. Calls come from the whole dose curve; as a rule, active = well fitted curve in the direction sought with a large enough effect; inconclusive = small, poorly fitted or top-dose-only effect, or another doubt; inactive = no such curve, though single readings can be large; an effect the other way counts as inactive or inconclusive.
Potency is the fitted concentration of half-maximal effect.

Take `COc1cc2nc(N3CCN(C(=O)c4ccco4)CC3)nc(N)c2cc1OC`: the Potency was 10.3 µM (active) in experiment [1]; 11.6 µM (active) in experiment [2]; 13.2 µM (active) in [3]; 16.6 µM (active) in experiment [4]; 9.35 µM (active) in experiment [5]; 7.43 µM (active) in [6]. Moreover, in experiment [7], the activity (max response) was -8.85% (inactive).

With `CC(C)n1cnc2c(NCCc3ccc(O)cc3)nc(-c3csc4ccccc34)nc21`, the Potency in experiment [1] is 14.8 µM (active); in experiment [2] it was 14.8 µM (active); in experiment [4], 3.72 µM (active); in experiment [8], 13.2 µM (active); in experiment [9], 14.8 µM (active); in experiment [10], 7.43 µM (active). Moreover, the Potency in experiment [6] is 5.26 µM (active). Besides, in experiment [11], the Potency result was “inactive”.

Regarding `CN(C)C(=O)COC(=O)Cc1ccc(OC(=O)c2ccc(N=C(N)N)cc2)cc1`, the Potency result in experiment [1] was “inactive”. Moreover, the Potency result in experiment [2] is “inactive and 7.42 µM (active)”; in [3] it was 20.9 µM (active). In experiment [7], the activity (max response) is 3.47% (inactive) and -2% (inactive).

For the compound `CN1CCN(c2c(F)cc3c(=O)c(C(=O)O)cn4c3c2OCN4C)CC1`, the Potency result in [1], in experiment [2], in experiment [4], in [8], in experiment [9] and in [11] was “inactive” each time. Moreover, the activity (max response) in [7] was -1.01% (inactive).

Take `CC(C)(C)NC(=O)Nc1cccc(Nc2ncc(F)c(NC(C)(C)CO)n2)c1`: the Potency in [1] was 1.48 µM (active); in [2], 2.31 µM (active); in experiment [4], 8.33 µM (active); in [10], 7.43 µM (active); in experiment [6] it was 6.62 µM (active). Moreover, the Potency result in [3] was “inactive”.

For `Nc1nc(N)c2nc(-c3cccc(O)c3)c(-c3cccc(O)c3)nc2n1`, the Potency in experiment [1] is 13 µM (active); in experiment [2], 14.6 µM (active); in experiment [3] it was 10.5 µM (active); in [5], 10.5 µM (active); in [10], 18.7 µM (active).

`OC(c1cc(C(F)(F)F)nc2c(C(F)(F)F)cccc12)C1CCCCN1` (configuration not stated): the Potency in experiment [1] is 18.6 µM (active); in experiment [2] it was 9.34 µM (active); in [3] it was 23.5 µM (active); in experiment [7], 22.4 µM (active).

Take `COc1ccc(-c2cc3c(C)nc(N)nc3n(C3CCC(OCCO)CC3)c2=O)cn1` (configuration not stated): the Potency in experiment [1] is 0.105 µM (active); in [2], 206 nM (active) and 417 nM (active); in experiment [3] it was 0.105 µM (active); in [5], 0.833 µM (active); in experiment [10], 0.469 µM (active); in experiment [6], 1.87 µM (active). Also, the results for the Potency in experiment [7] and in experiment [11] were 1.12 µM (active) and 0.501 µM (active), respectively.

`CNC(=O)c1c(-c2ccc(F)cc2)oc2cc(N(CCO)S(C)(=O)=O)c(C3CC3)cc12`: the Potency entry in experiment [1] and in experiment [2] was “inactive” throughout. The Potency in experiment [3] was 8.33 µM (active); in experiment [8] it was 5.9 µM (active); in experiment [9], 6.62 µM (active); in experiment [5] it was 1.32 µM (active); in experiment [6], 0.264 µM (active).

With `CCc1c2c(nc3ccc(OC(=O)N4CCC(N5CCCCC5)CC4)cc13)-c1cc3c(c(=O)n1C2)COC(=O)[C@]3(O)CC`, the Potency in [1] is 2.99 µM (active) and 263 nM (active); in experiment [2] it was 2.66 µM (active) and 296 nM (active); in [4] it was 1.18 µM (active); in experiment [8] it was 1.18 µM (active); in experiment [9], 0.833 µM (active); in [5], 2.35 µM (active). Also, the Potency was 1.87 µM (active) in experiment [10]; 1.48 µM (active) in [6]; 3.66 µM (active) and 3.55 µM (active) in [7].

On to `COc1cc(-c2nn(C3CCC(N4CCN(C(C)=O)CC4)CC3)c3ncnc(N)c23)ccc1NC(=O)c1cc2ccccc2n1C` (configuration not stated), for which the Potency result was “inactive and 2.63 µM (active)” in experiment [1]; 2.95 µM (active) in [2]. The Potency entry in experiment [4], in [8], in experiment [9], in experiment [5], in [10] and in [6] was “inactive” each time. For the same compound, the Potency entry in [11] was “inactive”. For the same compound, the activity (max response) in experiment [7] is -14.1% (inactive).

For `N#CCNC(=O)c1ccc(-c2ccnc(Nc3ccc(N4CCOCC4)cc3)n2)cc1`, the Potency is 0.411 µM (active) in experiment [1]; 580 nM (active) and 934 nM (active) in experiment [2]; 23.5 µM (active) in experiment [3]; 11.8 µM (active) in experiment [5]; 10.5 µM (active) in experiment [10]; 25.1 µM (active) in experiment [7].

As for `Nc1nc(Cl)nc2c1ncn2[C@@H]1O[C@H](CO)[C@@H](O)[C@H]1F`, the Potency in experiment [1] was 0.082 µM (active); in [2], 0.164 µM (active). Moreover, the Potency entry in [4], in experiment [8], in experiment [9], in [5] and in experiment [10] was “inactive” in each case.

For the compound `COc1cc2ncnc(Nc3cccc(Cl)c3)c2cc1OC`, the Potency is 4.61 µM (active) and 5.17 µM (active) in experiment [1]; 4.17 µM (active) and 6.51 µM (active) in experiment [2]; 4.69 µM (active) in experiment [3]; 4.69 µM (active) in experiment [4]; 0.332 µM (active) in experiment [5]; 0.166 µM (active) in experiment [10]. In addition, the Potency in experiment [6] was 0.372 µM (active); in experiment [7], 5.62 µM (active).

In the case of `O=C(Nc1ccc([N+](=O)[O-])cc1Cl)c1cc(Cl)ccc1O`, the Potency is 920 nM (active) and 934 nM (active) in experiment [1]; 1.16 µM (active) and 742 nM (active) in [2]; 3.72 µM (active) in [4]; 2.96 µM (active) in experiment [8]; 2.35 µM (active) in experiment [9]; 1.18 µM (active) in experiment [10]. Further, the Potency in experiment [7] is 142 nM (active) and 447 nM (active).

Regarding `O=C(Nc1ccc(OC(F)(F)F)cc1)c1sccc1NCc1ccnc2ccccc12`, the Potency in experiment [1] was 5.25 µM (active) and 5.17 µM (active); in [2] it was 4.68 µM (active) and 5.8 µM (active); in [4] it was 0.469 µM (active); in experiment [8], 2.35 µM (active); in experiment [9], 2.35 µM (active); in experiment [5] it was 2.96 µM (active). Moreover, the results for the Potency in experiment [10] and in experiment [6] were 2.96 µM (active) and 7.43 µM (active), respectively. In experiment [7], the activity (max response) was -29.8% (inactive).
